Among the data in PubChem BioAssay AID463173 (ICCB-Longwood Screening Facility, Harvard Medical School, 2010) are survival values, retold here.

Molecules are shown by their SMILES. About 4,300 (8.3%) of roughly 52,000 compounds were called active. Rule as the data show it: active = survival mostly below about 52% (no sharp cut-off); inactive = mostly above about 56%. Only a selection was taken, and actives are over-represented in it overall.

The test system of the assay is DeltatarO mutant. Nature of the assay: S. aureus survival, RN4220 and DeltatarO strains – OD600, teichoic acid synthesis inhibitors, primary screen (AID 463173). To be noted: S. aureus RN4220 wild type/DeltatarO growth, OD600, 18 h, hits give low values, screened at 18.75 µg/mL (by protocol).
Turning to `CC(C)CCNC(=O)C1CCN(C(=O)N2CCOc3ccc(Cl)cc32)CC1`, the survival was 52% (inactive). Under `O=C(CCC(=O)N1CC2CCCN2c2ccccc21)NCc1ccccc1F` (configuration not stated) stands 131% (inactive); under `NS(=O)(=O)c1ccc(CCNC(=O)C2CCN(c3ncnc4c3nc3n4CCCCC3)CC2)cc1`, 83% (inactive).

For `CC1=C(C(=O)Nc2ccc(C)cc2C)C(c2ccc[nH]2)n2ncnc2N1` (configuration not stated), the survival is 89% (inactive).

Turning to `CC(C(=O)N1CCCC1)N1CCN(c2ccc(F)cc2)CC1` (configuration not stated), the survival was 87% (inactive). With `Cc1ccc(Cl)cc1N1CCN(C(=O)C2CCN(S(=O)(=O)Cc3ccccc3)CC2)CC1` the figure was 72% (inactive). With `Cc1c(CCNC(=O)c2ccc(Br)o2)sc2nc(-c3ccc(Cl)cc3)nn12` the figure was 75% (inactive); with `COc1ccc(CNc2nc3ccccc3c3nc(-c4ccccc4)nn23)cc1`, 35% (active). With `O=c1c(S(=O)(=O)c2cccc(Cl)c2)cn(Cc2ccccc2)c2cc(N3CCCCC3)c(F)cc12` the figure was 89% (inactive); with `COc1ccc(-c2cc(C(=O)Oc3ccc(C)cc3)c3cc(C)ccc3n2)cc1`, 22% (active); with `CC(=O)NC1CCN(C(=O)Nc2ccccc2)CC1`, 91% (inactive).

For the molecule `Cc1cc(C)c(NC(=O)C(C)n2nc(C)c3sc4ccccc4c3c2=O)c(C)c1` (configuration not stated), the survival is 60% (inactive). Under `COc1ccccc1OCC(=O)N1CCC(c2nc3ccccc3o2)CC1` stands 0% (active); under `Cc1ccc(C(=O)Nc2cc(-c3nc4ncccc4o3)ccc2C)c(C)c1`, 98% (inactive).

`CCOc1ccc(Sc2cc(C(=O)NC(C)c3ccccc3)c3ccccc3n2)cc1` (configuration not stated): the survival was 75% (inactive). For `CCS(=O)(=O)c1ncc(Cl)c(C(=O)Nc2ccccc2)n1`, the survival is 52% (inactive).

For the molecule `Cc1ccc(Cl)cc1NC(=O)CSc1nc2ccccc2c2nc(-c3ccccc3)nn12`, the survival is 113% (inactive). With `CCOC(=O)c1c(-c2ccccc2)oc2ccc(OCc3ccc(C)cc3)cc12` the figure was 30% (active); with `CCCOC(=O)c1ccc(NC(=O)Cc2csc(C)n2)cc1`, 105% (inactive). `CCn1c(=NC(=O)c2ccc3c(c2)OCCO3)sc2c(C)ccc(OC)c21`: the survival is 120% (inactive).

Consider `COc1ccc(OCC(=O)NC(Cc2c[nH]c3ccccc23)C(=O)O)cc1` (configuration not stated), for which the survival was 60% (inactive).

Regarding `COc1ccc(NC(=O)c2sc3nc[nH]c(=O)c3c2C)cc1Cl`, the survival was 99% (inactive). For `Cc1nc(-c2ccc(F)cc2)sc1CCNC(=O)c1ccccc1C(F)(F)F`, the survival is 97% (inactive).

For the molecule `COc1cc(Cl)c(C)cc1Nc1nc2ccccc2c2nnc(C)n12`, the survival was 124% (inactive). Under `COc1cccc(NC(=O)Cn2nc(N3CCN(c4ccccc4)CC3)ccc2=O)c1` stands 77% (inactive); under `Cn1c(=O)c2cc(C(=O)NCCCN3CCN(c4cccc(Cl)c4)CC3)sc2c2ccccc21`, 48% (inactive). For `Cc1cccc2sc(N(Cc3cccnc3)C(=O)CCc3ccccc3)nc12`, the survival is 117% (inactive). Under `COc1ccc(NC(=O)Cn2cnc3sc(C)c(S(=O)(=O)N4CCN(c5ccccc5OC)CC4)c3c2=O)cc1OC` stands 67% (inactive).

As for `CC1CCN(c2ccc(NC(=O)c3cccc(Cl)c3)cc2C(=O)O)CC1`, the survival was 87% (inactive). `Cc1ccc(C)c(N2CCN(C(=O)C3CCN(C(=O)c4cc5sccc5n4C)CC3)CC2)c1`: the survival was 54% (inactive).

Take `O=C(c1ccccc1)N(C(=O)c1ccccc1)c1ccccn1`: the survival is 71% (inactive). As for `Cc1cccc(OCC(=O)N(Cc2ccc(C(C)C)cc2)Cc2ccco2)c1C`, the survival was 49% (inactive). Under `COc1ccccc1N1CCN(C(=O)C(CCSC)NS(=O)(=O)c2ccc3c(c2)oc(=O)n3C)CC1` (configuration not stated) stands 87% (inactive); under `CC(=O)N1CCc2c(sc3c2c(=O)n(CCc2ccccc2)c(=O)n3CC(=O)Nc2ccccc2F)C1`, 55% (inactive); under `Fc1ccccc1N1CCN(c2ncnc3c2nc2n3CCCC2)CC1`, 84% (inactive). Consider `CCOc1ccc(Cn2c(-c3ccc(OCC)c(OC)c3)nc3ccccc32)cc1OC`, for which the survival is 79% (inactive). With `CC1Cc2ccccc2N1C(=O)c1cnsn1` (configuration not stated) the figure was 97% (inactive); with `COC(=O)c1ccc(NC(=O)CC2C(=O)N(c3cccc(OC)c3)C(=O)N2Cc2cccc(OC)c2)cc1` (configuration not stated), 105% (inactive); with `COc1ccccc1C(=O)NCCn1cc(SCc2ccc(C)cc2)c2ccccc21`, 22% (active). Under `CN(C)c1ccc(C(=O)NC2CCSC2=O)cc1` (configuration not stated) stands 66% (inactive); under `COc1cc(NS(=O)(=O)c2cc3[nH]c(=O)[nH]c3cc2C)cc(OC)c1OC`, 37% (active); under `CCc1ccccc1N(CC)C(=O)C1CCN(c2ncnc3c2nc2n3CCCCC2)CC1`, 83% (inactive).

`Cc1ccccc1C(=O)Nc1sc2c(c1C(=O)N1CCC(C)CC1)CCC(C)C2` (configuration not stated): the survival was -3% (active). With `O=C(CCCn1c2ccccc2c(=O)c2ccccc21)Nc1cccc(Cl)c1` the figure was 27% (active); with `CCC(c1nnnn1CCOC)N1CCN(c2cccc(C(F)(F)F)c2)CC1` (configuration not stated), 107% (inactive); with `Cn1cc(S(=O)(=O)N2CCCC2)cc1C(=O)N1CCN(c2cccc(Cl)c2)CC1`, 73% (inactive). `COc1ccc(C(=O)NCCc2sc(-c3ccc(Cl)cc3)nc2C)c(OC)c1`: the survival was 123% (inactive). With `Cc1ccccc1OCc1ccc(-c2nc(C#N)c(N3CCC(C(N)=O)CC3)o2)o1` the figure was 38% (active). With `CCc1ccccc1N1C(=O)N(Cc2ccc(C#N)cc2)c2ccccc2S1(=O)=O` the figure was 120% (inactive). With `CCCn1c2ccccc2c2cnn(CC(=O)NCCc3ccc(OCC)cc3)c(=O)c21` the figure was -5% (active); with `CCc1cccc(C)c1NS(=O)(=O)c1cc2[nH]c(=O)c(=O)[nH]c2cc1C`, 80% (inactive).

Regarding `Cc1ccc(NC(=O)CSc2nc(=O)cc(N)n2-c2ccccc2)cc1`, the survival was 87% (inactive).

Take `Cc1ccc(NC(=S)N(Cc2ccco2)Cc2cc3cc(C)c(Cl)cc3[nH]c2=O)cc1`: the survival is 82% (inactive). Under `Cc1ncc(COC(=O)C(C)C)c2cc(C(=O)Nc3ccccc3C(F)(F)F)c(=O)oc12` stands 134% (inactive). Under `C=C(C)Cn1c(SCC(=O)c2ccccc2)nc2sc3c(c2c1=O)CCCC3` stands 69% (inactive). Regarding `Cn1c(=O)c2c(-c3ccc(Cl)cc3)n(Cc3ccccc3)cc2n(C)c1=O`, the survival is 40% (active). `CCOc1ccc(NC(=O)c2cnc(Nc3ccccc3OC)c3ccccc23)cc1`: the survival is 50% (inactive).
